Shown is part of a subset that was picked to be rich in hits.
Pf Dd2 growth – blocks in vitro growth of P. falciparum Dd2. P. falciparum Dd2 growth, SYBR Green, 72 h. Potency, µM (titrated, usually from 28.9 µM), usual class: inhibitors. 4.3% of 120,000 active; active = well fitted inhibition curve with a large enough effect; also: nearly all actives have a fitted effect of over 65% in size
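Readout: SYBR Green fluorescence, 485 nm excitation, 535 nm emission, after ~16 h lysis at 37C. Before that, Dd2-infected red cells (2.5% hematocrit) grew 72 h with compound, 29 uM top final concentration.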
Each line names hits and unclear results; the compound was inactive in the other large screens; ! = not active in a repeat.

O=[S+]1([O-])NCC2(CCN(CC3CC3)C2)Oc2ncccc21 (stereo not drawn)	none
O=[N+]([O-])c1cccc(-c2ncc[nH]2)c1	none
COCCN1CC(CO)C2(CCN(C(=O)Cc3cccnc3)CC2)C1 (stereo not drawn)	none
COc1ccc(C(=O)NC(C(=O)N2CCCC2)C2CCN(C(=O)c3ccccc3)CC2)cc1 (stereo not drawn)	none
COc1cc2c(cc1OCc1ccccc1)N([S+](=O)([O-])c1ccc3c(c1)CCO3)CC21CCN(C)CC1	Pf Dd2 growth 3.5µM
CCCNC(=O)C(NC(=O)c1cccc(OC)c1)C1CCN(C(=O)c2cccc(OC)c2)CC1 (stereo not drawn)	none
Cc1cccc([C@H]2C[C@@H](O)[C@@H](O)[C@@H]2NCC2CCCC2)c1	none
CN1CCC(N2CC[C@H](c3nnc(-c4ccc(N(C)C)cc4)o3)C2)CC1	none
CCOc1ccc(N(CC)C(=O)c2nn(-c3ccc(OC)cc3)c(=O)c3c2c2ccccc2n3C)cc1	Pf Dd2 growth 4µM
Cc1nc(-c2cccs2)cc([C@H]2CN3CC[C@H]2C[C@@H]3CNC(=O)CSCC(=O)O)n1	none
O=C(CNC(=O)c1cnccn1)NC1CCCc2c1[nH]c1ccc(Cl)cc21 (stereo not drawn)	none
C[C@@H](NC(=O)C12CC3CC(CC(C3)C1)C2)c1onc(-c2ccccc2)c1C(=O)O	none
N#Cc1ccc(C(=O)N2CC(C(=O)NCCc3ccncc3)C3(CCOCC3)C2)cc1 (stereo not drawn)	none
COc1ccc(-c2nc(C(C)C)nc3c2CCN(C(=O)NC2CCCC2)CC3)cc1	none
O=C(N1CCC(NS(=O)(=O)c2ccccc2)CC1)N1CC2CC(C1)[C@H]1CCCC(=O)N1C2 (stereo partly drawn)	none
CN1C(=O)C(CC(=O)NC2CCC(O)CC2)(Cc2ccccc2)c2ccccc21 (stereo not drawn)	none
COc1cccc(C(=O)N2CCC(N3C[C@H](O)C[C@H]3C(=O)N3CCc4ccccc4C3)CC2)c1	Pf Dd2 growth 1.4µM
Cc1ccc(S(=O)(=O)N(C)CC2CCOCC2)cc1C	none
Cc1cccc(C(C(=O)N2CCN(CC(=O)NC(C)C)CC2)N(C)C)c1 (stereo not drawn)	none
Cc1cccc(-n2nc(-c3c(C)nc4scc(CC(=O)NC5CCCCC5)n4c3=O)cc2C)c1C	none
COc1cccc(C(=O)N2CCC(N3C[C@H](O)C[C@H]3C(=O)N3CCN(C(C)C)CC3)CC2)c1	none
COCCNC(=O)[C@@H]1C[C@H](Oc2cccnc2)CN1C(=O)c1ccoc1	none
COc1ccc(CN2Cc3[nH]cnc3C[C@H]2c2nc(-c3ccccn3)no2)cc1	none
Cc1nc(C)c(C(=O)N2CCCN(C(=O)C3CC3)C(c3ccccc3)CC(=O)NCC2)s1 (stereo not drawn)	none
Cc1nc(-c2ccco2)cc([C@H]2CN3CC[C@H]2C[C@@H]3CNCc2ccccc2)n1	Pf Dd2 growth 1.1µM
COc1ccccc1C(=O)N1CCC(N2Cc3cnc(C)n3C2=O)CC1	none
CC(C)N[C@H]1C[C@@H](Cc2cc(-c3ccccc3)on2)C1(C)C	none
CN1C(=O)[C@H]2CN(Cc3ccc(C(F)(F)F)cc3)C[C@H]2C1=O	none
Cn1cnc(C(=O)N2CC(F)(F)C[C@H]2c2nc(C3CC3)no2)c1	none
CN(C)c1ccc(CNC2(Cc3cc(-c4cccc(O)c4)on3)COC2)cc1	none
Cc1c(CC(=O)NCC2CCCOC2)c2c(n1CC(C)C)CC(C)(C)CC2=O (stereo not drawn)	none
Cc1cnn(CC(=O)N2CCCCCCNC(=O)CC2)c1	none
Fc1ccc(CN2Cc3[nH]cnc3C[C@H]2c2nc(-c3ccc(F)c(Cl)c3)no2)cc1	Pf Dd2 growth 11µM
CCOc1ccc(CN2C[C@@H]3C(=O)N(Cc4ccc5c(c4)OCO5)C(=O)[C@@H]3C2)cc1	none
COC[C@@H]1CN(C(=O)c2cc(C3CC3)[nH]n2)C[C@H]1c1nc(C2CC2)no1	none
COc1ccc(-c2nnc3n2CCN(C(=O)c2cccc(Cl)c2)C3)cc1	none
CCc1ccccc1NC(=O)N1C[C@@H](F)C[C@H]1C(=O)N1CCc2ccccc2C1	Pf Dd2 growth 3.2µM
CCC(C)NC(=O)C(NC(=O)c1ccc(C)cc1)C1CCN(C(=O)c2ccc(F)cc2)CC1 (stereo not drawn)	none
Cc1ccc(S(=O)(=O)NC[C@H]2O[C@@H](CC(=O)NCCN3CCOCC3)[C@H](O)[C@@H]2O)cc1	none
COc1ccc(-c2csc3ncnc(Nc4cc(OC)cc(OC)c4)c23)cc1	none
COc1ccc(CNC(=O)C[C@@H]2C[C@H]3O[C@H](CNC4CCCC4)[C@@H](O)[C@H]3O2)cc1	none
COCCNC(=O)c1cc(-c2ccc(OC)cc2)nc2onc(C3CCNC3)c12 (stereo not drawn)	none
CCN(CC)CCNC(=O)c1nn(-c2ccc(OC)c(Cl)c2)c(=O)c2c1c1ccccc1n2C	none
COCCNC(=O)[C@@H]1C[C@H](Oc2ccccc2)CN1C(=O)c1cnc(C)cn1	none
Cc1nc(Nc2ccc(Cl)cc2)cc(-c2ccccc2)n1	Pf Dd2 growth 8.9µM
COc1cccc(CN2CCCC(NC(=O)Nc3ccccc3OC)C2)c1 (stereo not drawn)	none
CS(=O)(=O)c1ccc(CN2C[C@H](O)C[C@H]2c2nc(-c3cnccn3)no2)cc1	none
OC1(CN2CCN(c3nccs3)CC2)CCCNC1 (stereo not drawn)	none
CCNC(=O)[C@@H]1C[C@@H](O)CN1C1CCN(C(=O)c2cccc(OC)c2)CC1	none
O=C(Nc1cccc2ccccc12)O[C@@H]1CO[C@H]2[C@@H]1OC[C@@H]2NC(=O)C1CCC1	none
COc1cc(C2c3c(-c4cc(C)ccc4O)n[nH]c3C(=O)N2CCCO)ccc1OCCC(C)C (stereo not drawn)	Pf Dd2 growth 3.2µM
CCn1cc(S(=O)(=O)N2CC(Oc3ccc(-c4nc(C)no4)cc3)C2)cn1	none
Cc1cc2nc3n(c(=O)c2n1CC(=O)N1CCCc2ccccc21)CCCCC3	none
COc1ccc(C(=O)N2CCn3c(nn(-c4ccc([N+](=O)[O-])cc4)c3=O)C2)cc1	none
O=C1CCC2(CCCO2)CCN1Cc1ccc(F)c(F)c1 (stereo not drawn)	none
Cc1noc(C)c1S(=O)(=O)N1CCC(N2CCOC2=O)CC1	none
CC(C)Cc1nc(CN2C[C@@H]3CC[C@H](C2)N(Cc2ccccc2)C3)no1	Pf Dd2 growth 10µM
CCn1cc(CN2CC(Oc3ccc(-c4noc(-c5ccncc5)n4)cc3)C2)cn1	Pf Dd2 growth 1.78µM
CC(NC(=O)c1ccc2nc(CCc3ccccc3)oc2c1)c1ccccc1 (stereo not drawn)	none
COc1ccc(CN2Cc3[nH]cnc3C[C@H]2c2nc(-c3ccc(C)cc3)no2)cc1	Pf Dd2 growth 22µM
CCn1cc(CNCc2ccc(OCC(O)CN3CCSCC3)c(OC)c2)cn1 (stereo not drawn)	none
COc1ccc(C(=O)N2CCOCC(O)(CN3CCCC3)C2)c(OC)c1 (stereo not drawn)	none
CCCC1=Nc2cc(C(=O)NCCc3ccccc3)ccc2Sc2ccc(C)cc21	Pf Dd2 growth 6.31µM!
COc1ccc(Cl)cc1NC(=O)CSC1=Nc2ccccc2C2=NC(CCC(=O)NCc3ccc(F)cc3)C(=O)N12 (stereo not drawn)	none
O=C(O)c1ccccc1C(=O)N1CC[C@H]2COC(=O)N2c2cc(F)ccc2C1	none
CCCN1C(=O)c2[nH]nc(-c3ccccc3O)c2C1c1ccc(OCc2ccccc2)c(OCC)c1 (stereo not drawn)	Pf Dd2 growth 11µM
C=CCC(=O)N1CCCC1C(=O)Nc1ccc(-c2cccc(OC)c2)cc1 (stereo not drawn)	none
CCOc1ccc(NC(=O)CSC2=Nc3ccccc3C3=NC(CCC(=O)NCc4ccccc4)C(=O)N23)cc1 (stereo not drawn)	none
Cc1noc(C)c1S(=O)(=O)N1CC(N(CC(C)C)C2CCOCC2)C1	none
COc1ccc(NC(=O)N(C)CC2CCOCC2)cc1F	none

Screening data from PubChem BioAssay.
